Rows were chosen to be rich in hits. Some 4% of all compounds tested hit in one or more screens of this group.
MLL AF4-AF9 inh = inhibitors of AF4 peptide binding to AF9, primary screen, biochemical, AlphaScreen, biotin-AF4 peptide, FLAG-AF9, single point. Protein AF-9 (Homo sapiens), P42568. inhibition, % at 10 µM. 350,000 tested, 0.47% active. AID 651704, 2012;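 active means every replicate reaching a set inhibition limit, whatever the replicate mean, cut at about 25% in these data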;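 further: 0% = plate neutral control median and 100% = total signal loss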
RAD52 anneal inh = RAD52 DNA annealing inhibitors, primary screen, biochemical, FRET, single point, set 2; inhibition, % at 18.7 µM; recombinant RAD52 DNA annealing, FRET fluorescence; 360,000 tested, 0.46% active;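 active means every replicate showing at least 50% inhibition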
ERAP1 HTS inh = human ERAP1 aminopeptidase inhibitors, primary screen, biochemical, single point, plate reader; Endoplasmic reticulum aminopeptidase 1 (Homo sapiens), Q9NZ08; recombinant ERAP1, Leu-AMC fluorescence, 60 min; inhibition, % at 10.7 µM; 340,000 tested, 0.15% active; AID 652197, 2013;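 active means mean replicate inhibition of at least 30%, or all replicates individually reaching that 30% level; inactive means mean below 30% and not every replicate reaching it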;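 further: 0% = neutral control wells and 100% = L-leucinethiol positive control wells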
DENV2 CPE rescue = inhibitors of DENV2 cytopathic effect, primary screen, cell-based, plate reader, single concentration. DENV2-infected cells, cytopathic effect rescue. CPE inhibition, % at 9.99 µM. 350,000 tested, 1.7% active. AID 651640, 2012; in the data active means CPE inhibition above about 20%, passing the limit was not always enough; tested in BHK-21 cells;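 further: 0% = median of neutral control wells and 100% = median of positive control wells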
FGF22 binding = binders of human FGF22 protein, primary screen, FGF22 synaptogenesis inhibitor project, biophysical, thermal shift, single point; Fibroblast growth factor 22 (Homo sapiens), Q9HCT0; recombinant FGF22 thermal shift, SYPRO orange fluorescence; percent of sucrose octasulfate shift, DMSO zero; activity (Tm shift, normalised), % at 9.99 µM; 340,000 tested, 1.5% active; AID 651658, 2012;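 active means mean Tm shift, scaled 0 neutral to 100 positive control, at about 1.3% or above, every replicate too, limit read from the data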
Target sequence (Q9HCT0 whole entry, looked up): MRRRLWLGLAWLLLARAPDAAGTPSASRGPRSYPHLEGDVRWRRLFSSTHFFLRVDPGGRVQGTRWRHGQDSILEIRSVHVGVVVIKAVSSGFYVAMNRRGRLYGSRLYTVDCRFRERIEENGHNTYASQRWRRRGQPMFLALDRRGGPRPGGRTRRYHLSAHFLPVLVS
An asterisk follows results filed as active; ? = inconclusive; . = not tested or not shown; ! = not confirmed by another sample.

SMILES	MLL AF4-AF9 inh	RAD52 anneal inh	ERAP1 HTS inh	DENV2 CPE rescue	FGF22 binding
Cc1noc(C)c1NC(=O)N(C)C[C@@H]1Oc2cc(C#CCC3CCCC3)ccc2S(=O)(=O)N([C@@H](C)CO)C[C@@H]1C	28.7*	21.1	1.5	1.1	-0.2
CCc1nc2ccccc2c(C(=O)OCC(=O)Nc2ccc(NC(C)=O)cc2)c1C	-0.8	-14.2	-0.3	-0.7	-0.1
NS(=O)(=O)c1ccc(N/N=C/c2ccccc2C(=O)O)c([N+](=O)[O-])c1	0.5	-3.7	6.7	2.4	43.2*
C[C@@H]1CN([C@@H](C)CO)C(=O)Cc2cc(NC(=O)C3CC3)ccc2O[C@@H]1CN(C)C(=O)Nc1ccccc1	-1.5	-3.2	-0.5	?	-0.1
CCC(=O)Nc1ccc2c(c1)C(=O)N(C)[C@H]1CC[C@@H](CC(=O)N[C@@H](C)c3ccccc3)O[C@H]1CO2	-0.2	1.2	0.0	70.6*	0.1
O=C(CC1S/C(=N/N=C/c2ccco2)NC1=O)Nc1ccccc1 (centres undefined)	0.3	-27.4	-2.6	.	-0.1
COc1ccc(CN(C)C[C@@H]2OCCCC[C@H](C)Oc3ccc(NS(=O)(=O)c4ccc(Cl)cc4)cc3C(=O)N([C@@H](C)CO)C[C@H]2C)cc1	-0.7	21.3	-5.0	31.0*	0.0
C[C@@H]1CN([C@@H](C)CO)C(=O)Cc2cc(NS(=O)(=O)c3ccc(Cl)cc3)ccc2O[C@@H]1CN(C)Cc1ccc(C(=O)O)cc1	1.8	1.8	-1.2	8.0	-0.5
CCCCCCCSc1nnc(-c2ccccc2N)c(=O)[nH]1	-5.8	-80.9	4.0	1.5	0.3
CC(C)[C@H](NC(N)=O)C(=O)NNC(=O)COc1cccc(C(F)(F)F)c1	3.9	-13.0	53.7*	1.3	0.1
CN(C)C(=O)C[C@@H]1C=C[C@@H](NC(=O)NC2CCCCC2)[C@H](CO)O1	-1.6	1.8	-2.4	72.7*	0.0
COc1ccc(S(=O)(=O)Nc2ccc3c(c2)C(=O)N([C@@H](C)CO)C[C@@H](C)[C@H](CN(C)C(=O)C2CCCCC2)OCCCC[C@H](C)O3)cc1	0.6	4.3	-2.9	-1.5	0.9
CCc1ccc(NC(=O)CNCc2ccc(OC)c(OC)c2)cc1	1.6	4.0	2.6	-0.1	-0.4
CCC(=O)N(CC(C)C)C[C@@H]1[C@@H](c2ccccc2)[C@@H](CO)N1S(C)(=O)=O	.	-9.0	.	28.7*	.
COc1ccc2c3c([nH]c2c1)[C@H](CO)N(C(=O)Nc1cccc(F)c1)CC31CCN(CC2CC2)CC1	11.8	24.8	-3.6	-2.2	-0.1
CN(C)S(=O)(=O)c1cccc2c1C(=O)c1ccccc1C2=O	-1.5	-8.3	4.8	23.4*	0.5
CCN=C1NC(c2ccccc2)C(C(=O)OC)=C(C)N1Cc1ccc(C(F)(F)F)cc1 (centres undefined)	.	32.4	5.9	14.8	-0.3
COc1cccc(NC(=O)N(C)C[C@@H]2Oc3cc(C#Cc4ccc(F)cc4)ccc3S(=O)(=O)N([C@@H](C)CO)C[C@@H]2C)c1	-21.1	12.1	5.0	-12.2	0.3
CC1(C(=O)NS(=O)(=O)c2ccccc2Cl)CCN1C(=O)CC(c1ccccc1)c1ccccc1 (centres undefined)	-0.1	-7.0	0.6	7.2	-0.3
Cc1ccc(C)c(NS(=O)(=O)c2cc(C(=O)NCc3ccncc3)ccc2C)c1	0.9	-21.9	-0.3	97.8*	0.0
COc1ccc(-c2ccc([C@H]3[C@H]4CN(CC5CCOCC5)CCCCN4[C@H]3CO)cc2)cc1	0.6	25.3	-0.5	0.1	-0.1
CCN(CC)C(=S)SCC(=O)Nc1ccc(S(N)(=O)=O)cc1	-0.7	-7.6	1.2	2.2	43.4*
Cc1ccccc1S(=O)(=O)N1[C@@H]2CNC[C@H]1C2c1ccc(/C=C/c2ccccc2)cc1 (some centres undefined)	1.0	51.2*!	-1.8	25.1*!	.
CN(C)CC#Cc1ccc([C@H]2[C@@H](CO)N3CCCCN(CC4CCOCC4)C[C@H]23)cc1	8.8	62.3*	0.5	-7.2	-0.4
